# Measurements taken from PubChem BioAssay (NCATS).
# Records with an inconclusive call do not appear. Where a call stands in place of a potency, no number is given. Calls of active or inactive are those of the source. The call rests on the fitted dose curve; in most records, active means well fitted curve in the direction sought with a large enough effect; inconclusive means small, poorly fitted or top-dose-only effect, or another doubt; inactive means no such curve, though single readings can be large; an effect the other way counts as inactive or inconclusive.
# Tests used:
# [1] = Primary redox qHTS assay for identification of artifact compounds. (AID 1845223)
# Outline: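 Redox-cycling detection via DTT (250 uM final) oxidation coupled to Amplex Red (25 uM)/HRP (250 mU/mL) in HBSS. 15 min preincubation plus 30 min after DTT, room temperature. Ex/Em 525/598 nm; 4-parameter Hill fit against DMSO and 10 uM DA3003.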
# [2] = Quantitative High-Throughput drug screen in 47 multiple myeloma cell lines against the NCATS MIPE library collection: Delta47_JCRB cell viability assay (AID 1918925; further: nearly all actives have a fitted effect of over 45% in size; further: potency means the concentration at half of the fitted maximal effect)
# Outline: (§1)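 Approved and investigational drugs from MIPE 4.0 were added by pin tool to 500 cells per well. After 48 hours at 37C, ATP-based CellTiter-Glo luminescence indicated remaining viability.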
# [3] = Quantitative High-Throughput drug screen in 47 multiple myeloma cell lines against the NCATS MIPE library collection: AMO1_DSMZ cell viability assay (AID 1918927; further: nearly all actives have a fitted effect of over 30% in size; further: potency means the concentration at half of the fitted maximal effect)
# Outline: as §1
# [4] = Quantitative High-Throughput drug screen in 47 multiple myeloma cell lines against the NCATS MIPE library collection: ARD_JJKsccE7 cell viability assay (AID 1918929; further: potency means the concentration at half of the fitted maximal effect)
# Outline: as §1
# [5] = Quantitative High-Throughput drug screen in 47 multiple myeloma cell lines against the NCATS MIPE library collection: Karpas620_DSMZ cell viability assay (AID 1918959); further: nearly all actives have a fitted effect of over 30% in size; further: potency means the concentration at half of the fitted maximal effect
# Outline: (§2)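 Steps: seed 500 cells per well; pin-transfer MIPE 4.0 library; incubate 48 h at 37C, 5% CO2, humidified; add CellTiter-Glo, 5 min room temperature; read luminescence.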
# [6] = Quantitative High-Throughput drug screen in 47 multiple myeloma cell lines against the NCATS MIPE library collection: FR4_PLB cell viability assay (AID 1918924; further: nearly all actives have a fitted effect of over 35% in size; further: potency means the concentration at half of the fitted maximal effect)
# Outline: as §2
# [7] = Quantitative High-Throughput drug screen in 47 multiple myeloma cell lines against the NCATS MIPE library collection: Karpas417_ECACC cell viability assay (AID 1918961); conditions: Karpas417 myeloma viability, CellTiter-Glo ATP luminescence, 48 h; viability (% of DMSO): at 45.8 µM (top of the series)
# Outline: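 CellTiter-Glo luminescence (ATP) after 48 h compound exposure, 37C/5% CO2; 500 cells/well; MIPE 4.0 approved/investigational drugs pinned in; DMSO = 100%, media only = 0% viability.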
# [8] = Quantitative High-Throughput drug screen in 47 multiple myeloma cell lines against the NCATS MIPE library collection: EJM_DSMZ cell viability assay (AID 1918926; further: nearly all actives have a fitted effect of over 30% in size; further: potency means the concentration at half of the fitted maximal effect)
# Outline: as §1
# [9] = Quantitative High-Throughput drug screen in 47 multiple myeloma cell lines against the NCATS MIPE library collection: ARP1_JJKsccF8 cell viability assay (AID 1918928; further: potency means the concentration at half of the fitted maximal effect; nearly all actives have a fitted effect of over 40% in size)
# Outline: (§3)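 Viability screen: myeloma cells (500/well) incubated 48 h at 37 °C, humidified 5% CO2, with pinned library compounds; CellTiter-Glo added, luminescence read; DMSO wells set 100%, medium-only wells 0%.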
# [10] = Quantitative High-Throughput drug screen in 47 multiple myeloma cell lines against the NCATS MIPE library collection: KMM1_JCRB cell viability assay (AID 1918960); further: nearly all actives have a fitted effect of over 30% in size; further: potency means the concentration at half of the fitted maximal effect
# Outline: as §3
SMILES,Potency [1],Potency [2],Potency [3],Potency [4],Potency [5],Potency [6],Potency [7],Potency [8],Potency [9],Potency [10]
CN(C)CC(C)(C)CNc1nn2c(-c3ccccc3)nnc2cc1C1CCC1,inactive,13.2 µM (active),2.96 µM (active),inactive,14.8 µM (active),–,–,–,–,–
O=c1c2ccccc2nc2n1CCc1c-2[nH]c2ccccc12,inactive,–,inactive,inactive,18.7 µM (active),inactive,inactive,–,–,–
C=CC(=O)Nc1cccc(Oc2nc(Nc3ccc(N4CCN(C)CC4)cc3OC)ncc2Cl)c1,inactive,0.0296 µM (active),–,–,–,–,inactive,–,–,–
CC(C)c1noc(N2CCC(COc3ccc(-c4ccc(S(C)(=O)=O)cc4)nc3)CC2)n1,inactive,–,inactive,–,inactive,6.62 µM (active),inactive,–,–,–
OCc1ccc(-c2ccc(-c3ccc(CO)s3)o2)s1,inactive,20.9 µM (active),–,–,inactive,–,–,11.8 µM (active),18.7 µM (active),inactive
CNC(=O)c1ccc(-c2cnc3ncc(Cc4ccc5ncccc5c4)n3n2)cc1F,inactive,–,inactive,–,inactive,–,–,–,–,inactive
CC(C)(C)c1cc(NC(=O)Nc2ccc(-c3cn4c(n3)sc3cc(OCCN5CCOCC5)ccc34)cc2)no1,inactive,–,–,–,inactive,–,–,18.7 µM (active),–,–
CC1(C)CCC(c2ccc(Cl)cc2)=C(CN2CCN(c3ccc(C(=O)NS(=O)(=O)c4ccc(N[C@H](CCN5CCOCC5)CSc5ccccc5)c(S(=O)(=O)C(F)(F)F)c4)cc3)CC2)C1,inactive,7.43 µM (active),3.72 µM (active),2.64 µM (active),0.0187 µM (active),–,–,8.33 µM (active),13.2 µM (active),1.87 µM (active)
Clc1ccc2ncc(-c3cccc(NC4CNC4)n3)n2c1,inactive,–,4.69 µM (active),–,inactive,–,inactive,18.7 µM (active),23.5 µM (active),2.35 µM (active)
CC(NCc1ccc2c(c1)nc(NC(=O)c1ccc(-c3cn[nH]c3)s1)n2CC(C)(C)O)C(C)(C)C (stereo not given),–,0.0833 µM (active),0.166 µM (active),0.296 µM (active),–,0.372 µM (active),–,0.372 µM (active),0.418 µM (active),0.235 µM (active)
COC(=O)C1=C(C)NC(C)=C(C(=O)OCCN2CCN(C(c3ccccc3)c3ccccc3)CC2)C1c1cccc([N+](=O)[O-])c1 (stereo not given),–,inactive,inactive,–,inactive,inactive,–,inactive,–,inactive
